Data on 35 compounds can be found in ChEMBL document CHEMBL1157539, “Thousands of chemical starting points for antimalarial lead identification” (Nature, 2010).

Each structure is given as a SMILES string.

The subject of one assay is Plasmodium falciparum. As to the kind of experiment: GSK_TCMDC: Inhibition of Plasmodium falciparum 3D7 in whole red blood cells, using parasite LDH activity as an index of growth. Test compounds present at 2uM. The assay is classed as functional.
Usually Inhibition stands for the relative decrease from the control value, in per cent. Read a low Inhibition as little suppression. In turn, `O=C(NC1CCCCC1)N(Cc1cccc(-c2cccc(CNC3CCCC3)c2)c1)C1CCN(Cc2ccccc2)CC1.O=C(O)C(F)(F)F` displayed an Inhibition of 96%. On the same count and under the same terms, the value for `NCc1ccc(CNCc2cccc(-c3cccc(-c4nc5ccccc5[nH]4)c3)c2)cc1.O=C(O)C(F)(F)F` was 100%; that for `COCCNC(=O)C(CNC(=O)c1ccc2c(c1)OCO2)NC(=O)c1ccc(-c2ccccc2)cc1` (stereo not given) was 90%. Still for that read-out and setting: with `CCNc1cc(C(=O)N[C@@H](Cc2ccccc2)[C@H](O)CNCc2cccc(OC)c2C)cc(N2CCCCS2(=O)=O)c1.O=CO` the figure was 97%; with `CCN(CCO)Cc1ccc(-c2ccc(NS(=O)(=O)c3cccc4cccnc34)cc2)cc1.O=C(O)C(F)(F)F`, 92%; with `CCOCCCNc1sc(S(=O)(=O)c2ccccc2)nc1S(=O)(=O)c1ccc(C)cc1`, 96%. On the same count and under the same terms, with `CN1CCC(N2CCN(Cc3ccc(-c4cccc(-c5nc6ccccc6[nH]5)c4)cc3)CC2)CC1.O=C(O)C(F)(F)F` the figure was 99%; with `O=C(Nc1ccc(Cl)c(-c2nc3ccccc3[nH]2)c1)c1ccc(-c2ccc(Cl)cc2)o1`, 89%; with `CCc1nc(N)nc(N)c1-c1cccc(Cl)c1`, 94%. As to `CCN(Cc1ccccc1)C1CCN(Cc2cc(Br)ccc2O)CC1.O=C(O)C(=O)O`, the Inhibition was 97%. As for `CC(=O)c1cccc(NC(=O)NC2CCN(CCCCCNC(=O)/C=C/c3ccc(Cl)c(Cl)c3)CC2)c1`, the Inhibition is recorded as 94%. In turn, `Cc1ccc(C2CCN(CCCCNC(=O)c3ccc(NC(=O)c4ccc(Cl)cc4)cc3)CC2)c(C)c1.Cl` showed an Inhibition of 96%. The same measure, in the same setting: the value for `COc1ccc2nccc([C@@H](O)CN3CCC(NCc4ccc5nc[nH]c(=O)c5c4)CC3)c2c1.O=C(O)C(=O)O` was 99%.

The test system of the next assay is Plasmodium falciparum. Kind of assay: GSK_TCMDC: Inhibition of Plasmodium falciparum Dd2 in whole red blood cells, using parasite LDH activity as an index of growth. Test compounds present at 2uM. The assay is classed as functional.
Turning to `CC(C)(CNC(=O)C1CCN(CCOCc2ccccc2)CC1)c1nc(-c2ccc(Cl)c(O)c2)c(-c2ccncc2)[nH]1.Cl`, the Inhibition amounted to 18%. Still for that read-out and setting: with `CSCCC(C(=O)O)N1C(=O)c2ccccc2C1=O` (stereo not given) the figure was 0%. Still for that read-out and setting: with `CCc1cn(CCc2ccccc2)c2ccc(C(=O)N[C@@H](Cc3ccccc3)[C@H](O)CNC(C)(C)CCCC(C)C)cc12.O=CO` the figure was 99%; with `O=C(Nc1cccc(CN2CCCN(Cc3cccnc3)CC2)c1)c1ccc(Cl)c(Cl)c1.O=C(O)C(F)(F)F`, 19%. Take `CS(=O)(=O)NCCCNCc1cccc(-c2ccc(-c3nc4ccccc4[nH]3)s2)c1.O=C(O)C(F)(F)F`: the Inhibition amounted to 0%. Still for that read-out and setting: with `CN1c2ccc([N+](=O)[O-])cc2C(C)(C)C12C=Cc1cc(Br)cc([N+](=O)[O-])c1O2` (stereo not given) the figure was 99%; with `CCn1cnc2c(N3CCCC3=O)cc(C(=O)N[C@@H](Cc3ccccc3)[C@H](O)CNC3CCCCC3)cc21`, 94%.

With `Fc1ccc2[nH]c(-c3ccc(-c4cccc(CN5CCCCC5)c4)cc3)nc2c1.O=C(O)C(F)(F)F`, the Inhibition is 100%.

As for `c1ccc(Oc2ccc(Nc3ccnc4cc(-c5ccc(CN6CCCCC6)o5)ccc34)cc2)nc1`, the Inhibition was determined as 100%. The same measure, in the same setting: the value for `CCN(CCNS(C)(=O)=O)c1ccc(N)c(C)c1.O.O=S(=O)(O)O` was 11%.

Compound `COc1cc(F)c2ncc(Cl)c([C@H](O)CN3CCC(NCc4ccc5c(n4)NC(=O)CO5)CC3)c2c1.Cl` registered an Inhibition of 99%.

Consider `CC(=O)Nc1nc(C(=O)Nc2ccc(-c3ccc(-c4nc5cc(F)ccc5[nH]4)cc3)cc2)cs1`, for which the Inhibition turned out to be 33%.

`CN1CCCC(OC(=O)c2ccccc2)C1` (stereo not given) registered an Inhibition of 0%. For the compound `Cc1cccc2nc(-c3ccc(-c4ccc(CNCCN5CCNCC5)cc4)s3)[nH]c12.O=C(O)C(F)(F)F`, the Inhibition is on record as 0%. Regarding `Fc1ccc(CNc2ncc(-c3ccsc3)c(-c3nccs3)n2)cc1`, the Inhibition worked out at 77%. Turning to `C[C@H](Cc1ccc(OCCCCCCOc2ccc(C[C@@H](C)NC[C@H](O)c3cccc(Cl)c3)cc2)cc1)NC[C@H](O)c1cccc(Cl)c1.Cl`, the Inhibition is given as 99%.

Turning to `O=C(/C=C/c1ccccc1)N1CCOC(CCN2CCC(c3ccccc3)CC2)(c2ccc(Cl)c(Cl)c2)C1` (stereo not given), the Inhibition was determined as 63%. Consider `Cc1cc(N[C@@H](CC(C)C)C(=O)NCc2cccc(F)c2)nc(Nc2ccccc2)n1.O=C(O)C(F)(F)F`, for which the Inhibition is given as 76%. Still for that read-out and setting: the value for `Cc1c(C(=O)C2CC2CN2CCC(N3CCCC3)CC2)sc2ccccc12` (stereo not given) was 9%; that for `CCC(CC)n1c(COC)cc2c3c(N)nc(N)nc3ccc21` was 0%; that for `Fc1ccc(C=NN=c2cc[nH]c3ccccc23)cc1` was 100%. On to `CCCc1cc(OC)c(C[C@H]2c3cc(O)c(Cl)cc3CCN2C)cc1OC.Cl`, for which the Inhibition is 98%.
